Test results: PubChem BioAssay (Tox21)
Several values for one entry are separate records, joined by “and”; a condition that tells them apart may be missing. Equal entries are not always repeated. Inconclusive results are not listed. A call without a number means that no potency is given here. Some compounds were tested as several samples or in several runs, with calls that do not always agree. Activity calls are given as the source filed them. Unless noted, calls follow the shape of the dose curve; as a rule, active = well fitted curve in the direction sought with a large enough effect in the repeat runs; inconclusive = weak or mixed curves; inactive = no such curve, though single readings can be large; an effect the other way counts as inactive or inconclusive.

Key:
[1] = qHTS assay to identify small molecule antagonists of the glucocorticoid receptor (GR) signaling pathway - cell viability counter screen (AID 720693); also: nearly all actives have a fitted effect of over 55% in size
[2] = qHTS assay for identifying genotoxic compounds that show differential cytotoxicity against isogenic chicken DT40 cell lines with known DNA damage response pathways - wild type cell line (AID 743012); also: nearly all actives have a fitted effect of over 60% in size; also: potency is read from the fitted curve at half-maximal effect
Outline: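 Wild type DT40, 300 cells/well, ~0.5 h settle at 37 C/5% CO2; compounds in DMSO added by pintool; 40 h at 37 C/5% CO2; CellTiter-Glo, 30 min RT; luminescence.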

[3] = qHTS assay for identifying genotoxic compounds that show differential cytotoxicity against isogenic chicken DT40 cell lines with known DNA damage response pathways - Rev3 mutant cell line (AID 743014); also: nearly all actives have a fitted effect of over 55% in size; also: potency is read from the fitted curve at half-maximal effect
[4] = qHTS assay for identifying genotoxic compounds that show differential cytotoxicity against isogenic chicken DT40 cell lines with known DNA damage response pathways - Rad54/Ku70 mutant cell line (AID 743015); also: nearly all actives have a fitted effect of over 60% in size; also: potency is read from the fitted curve at half-maximal effect
[5] = qHTS assay to identify small molecule antagonists of the androgen receptor (AR) signaling pathway - cell viability counter screen (AID 743033; also: nearly all actives have a fitted effect of over 45% in size)
[6] = qHTS assay to identify small molecule antagonists of the androgen receptor (AR) signaling pathway using the MDA cell line - cell viability counter screen (AID 743041; also: nearly all actives have a fitted effect of over 45% in size)
Outline: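 Same-well cytotoxicity was assessed by CellTiter-Fluor in MDA-kb2 AR-luc cells after 16 h of compound treatment under R1881 agonism.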

[7] = qHTS assay to identify small molecule antagonists of the thyroid receptor (TR) signaling pathway - cell viability counter screen (AID 743064); also: nearly all actives have a fitted effect of over 50% in size
Outline: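 In-well cytotoxicity read by CellTiter-Fluor (30 min, 37 C) following 23.5 h exposure of GH3 cells bearing a TRE-luciferase sensor. Compounds were added alongside 1 nM (final) T3 to drive TR transactivation.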

[8] = system: thyroid hormone receptor (rat, GH3 cells); assay: qHTS assay to identify small molecule agonists of the thyroid receptor (TR) signaling pathway (AID 743066; calls by dose curve)
[9] = target: Estrogen receptor (Homo sapiens) (UniProt P03372); assay: qHTS assay to identify small molecule antagonists of the estrogen receptor alpha (ER-alpha) signaling pathway (AID 743069; active = well fitted curve in the direction sought with a large enough effect in the signal ratio in the repeat runs, not every such curve was filed as active; the % refers to the signal ratio)
Estrogen receptor (Homo sapiens), sequence (P03372 whole entry, looked up): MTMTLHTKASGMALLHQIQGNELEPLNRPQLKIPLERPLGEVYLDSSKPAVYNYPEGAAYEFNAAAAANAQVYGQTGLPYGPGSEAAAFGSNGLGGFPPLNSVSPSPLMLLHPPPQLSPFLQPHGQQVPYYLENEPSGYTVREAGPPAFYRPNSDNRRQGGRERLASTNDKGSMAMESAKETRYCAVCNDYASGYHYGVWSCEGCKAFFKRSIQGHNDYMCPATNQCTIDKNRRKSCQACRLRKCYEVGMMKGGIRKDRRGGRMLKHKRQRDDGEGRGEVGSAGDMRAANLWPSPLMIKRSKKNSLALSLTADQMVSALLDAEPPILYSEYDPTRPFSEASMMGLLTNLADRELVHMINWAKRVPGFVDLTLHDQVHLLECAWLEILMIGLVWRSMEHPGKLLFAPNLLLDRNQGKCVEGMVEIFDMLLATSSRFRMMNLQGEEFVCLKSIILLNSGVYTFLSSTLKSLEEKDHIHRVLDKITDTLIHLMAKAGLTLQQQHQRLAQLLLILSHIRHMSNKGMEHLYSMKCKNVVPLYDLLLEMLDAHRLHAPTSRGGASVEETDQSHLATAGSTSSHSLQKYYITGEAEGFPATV
Outline: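 Reporter cells (ER-alpha-bla, HEK293 background) are conditioned overnight in stripped-serum medium (2% charcoal-stripped FBS). Compound and 17beta-estradiol exposure runs 18 hr at 37C, 5% CO2.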

[10] = qHTS assay to identify small molecule antagonists of the estrogen receptor alpha (ER-alpha) signaling pathway - cell viability counter screen (AID 743074; calls by dose curve;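 also: HEK293 cells carrying ER-alpha-UAS-bla reporter stimulated with 17beta-estradiol; nearly all actives have a fitted effect of over 45% in size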; also: potency is read from the fitted curve at half-maximal effect)
[11] = target: Estrogen receptor (Homo sapiens) (UniProt P03372); assay: qHTS assay to identify small molecule agonists of the estrogen receptor alpha (ER-alpha) signaling pathway (AID 743075; calls by dose curve;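 also: HEK293 GripTite cells with ER-alpha and UAS-driven beta-lactamase reporter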)
[12] = target: Estrogen receptor (Homo sapiens) (UniProt P03372); assay: qHTS assay to identify small molecule agonists of the estrogen receptor alpha (ER-alpha) signaling pathway using the BG1 cell line (AID 743079); also: nearly all actives have a fitted effect of over 20% in size
[13] = qHTS assay to identify small molecule antagonists of the estrogen receptor alpha (ER-alpha) signaling pathway using the BG1 cell line (AID 743080; calls by dose curve;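 also: BG1 cells stimulated with 17beta-estradiol alongside compound; nearly all actives have a fitted effect of over 25% in size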; also: potency is read from the fitted curve at half-maximal effect)
Outline: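 Luminescence from a 4×ERE-luciferase reporter in BG1-Luc-4E2 cells served as read-out. Cells, pre-cultured 5 days in stripped-serum phenol-red-free medium, were exposed to compound with 17beta-estradiol co-stimulation for 21.5 h at 37 C.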

[14] = qHTS assay to identify small molecule antagonists of the estrogen receptor alpha (ER-alpha) signaling pathway using the BG1 cell line - cell viability counter screen (AID 743081);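 also: compound given together with 17beta-estradiol as the ER stimulus; series mostly up to about 70 µM; nearly all actives have a fitted effect of over 45% in size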
Aromatase (Homo sapiens) = Aromatase (Homo sapiens) (UniProt P11511); assay: qHTS assay to identify aromatase inhibitors (AID 743083); also: nearly all actives have a fitted effect of over 55% in size; also: potency is read from the fitted curve at half-maximal effect
Aromatase (Homo sapiens), sequence (P11511 whole entry, looked up): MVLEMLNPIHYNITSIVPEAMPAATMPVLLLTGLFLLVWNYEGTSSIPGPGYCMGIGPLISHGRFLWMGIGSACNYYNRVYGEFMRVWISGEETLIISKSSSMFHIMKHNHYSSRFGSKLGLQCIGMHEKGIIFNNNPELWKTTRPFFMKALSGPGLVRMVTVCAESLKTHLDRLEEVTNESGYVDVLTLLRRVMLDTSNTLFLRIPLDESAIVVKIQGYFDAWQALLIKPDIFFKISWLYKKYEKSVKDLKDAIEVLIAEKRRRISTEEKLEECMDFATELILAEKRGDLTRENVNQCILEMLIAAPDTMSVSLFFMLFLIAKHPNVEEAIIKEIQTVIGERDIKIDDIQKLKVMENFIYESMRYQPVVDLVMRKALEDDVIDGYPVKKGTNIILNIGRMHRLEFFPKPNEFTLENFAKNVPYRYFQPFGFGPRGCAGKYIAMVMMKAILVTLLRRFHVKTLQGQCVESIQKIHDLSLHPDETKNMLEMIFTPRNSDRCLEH

[15] = target: Androgen receptor (Homo sapiens) (UniProt P10275); assay: qHTS assay to identify small molecule antagonists of the androgen receptor (AR) signaling pathway (AID 743035; active = well fitted inhibition curve with a large enough effect in the signal ratio in the repeat runs, not every such curve was filed as active; the % refers to the signal ratio; also: potency is read from the fitted curve at half-maximal effect)
Androgen receptor (Homo sapiens), sequence (P10275 whole entry, looked up): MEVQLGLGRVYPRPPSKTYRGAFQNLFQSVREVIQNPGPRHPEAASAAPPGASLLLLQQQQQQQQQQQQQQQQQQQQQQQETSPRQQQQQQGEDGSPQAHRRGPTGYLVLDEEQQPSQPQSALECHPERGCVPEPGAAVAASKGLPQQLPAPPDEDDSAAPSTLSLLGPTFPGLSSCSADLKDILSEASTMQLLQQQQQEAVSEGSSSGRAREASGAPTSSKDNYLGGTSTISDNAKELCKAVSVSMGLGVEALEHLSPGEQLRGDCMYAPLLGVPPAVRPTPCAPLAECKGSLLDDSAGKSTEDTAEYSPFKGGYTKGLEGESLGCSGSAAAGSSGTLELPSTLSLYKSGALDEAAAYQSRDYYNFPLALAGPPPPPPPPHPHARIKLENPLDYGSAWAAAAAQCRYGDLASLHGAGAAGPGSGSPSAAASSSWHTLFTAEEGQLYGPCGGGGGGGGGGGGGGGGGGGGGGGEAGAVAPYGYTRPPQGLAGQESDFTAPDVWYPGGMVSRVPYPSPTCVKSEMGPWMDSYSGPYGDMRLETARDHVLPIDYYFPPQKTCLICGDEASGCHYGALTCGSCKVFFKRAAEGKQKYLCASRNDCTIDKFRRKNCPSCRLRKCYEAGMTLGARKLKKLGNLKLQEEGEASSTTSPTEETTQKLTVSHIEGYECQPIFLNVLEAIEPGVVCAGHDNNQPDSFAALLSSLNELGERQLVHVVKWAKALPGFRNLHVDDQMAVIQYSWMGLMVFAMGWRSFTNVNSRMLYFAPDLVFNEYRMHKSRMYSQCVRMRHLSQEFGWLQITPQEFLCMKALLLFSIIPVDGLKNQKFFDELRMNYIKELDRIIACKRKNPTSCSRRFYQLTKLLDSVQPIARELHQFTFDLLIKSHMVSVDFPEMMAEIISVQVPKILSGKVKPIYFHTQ
Outline: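 Fluorescence from a beta-lactamase FRET substrate (LiveBLAzer B/G, 2 h, room temperature) measured inhibition of R1881-stimulated signaling in GeneBLAzer AR-UAS-bla HEK293 cells exposed to compound for 16 h at 37C.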

[16] = target: Androgen receptor (Homo sapiens) (UniProt P10275); assay: qHTS assay to identify small molecule agonists of the androgen receptor (AR) signaling pathway (AID 743036; active = well fitted activation curve with a large enough effect in the signal ratio in the repeat runs, with a control signal flat, not every such curve was filed as active; the % refers to the signal ratio)
Outline: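 Activation was read as beta-lactamase FRET signal from LiveBLAzer B/G substrate, added for 2 h at room temperature. Before that, GeneBLAzer AR-UAS-bla GripTite (HEK293) cells had 16 h compound exposure at 37C.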

[17] = target: Androgen receptor (Homo sapiens) (UniProt P10275); assay: qHTS assay to identify small molecule agonists of the androgen receptor (AR) signaling pathway using the MDA cell line (AID 743040; also: nearly all actives have a fitted effect of over 20% in size)
Outline: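 Human breast carcinoma MDA-kb2 reporter cells (MMTV-luc, AR/GR elements) were treated for 16 h at 37C in 0% CO2 following a 5 h settling period. Signal was quantified by ONE-Glo luminescence.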

[18] = target: Androgen receptor (Homo sapiens) (UniProt P10275); assay: qHTS assay to identify small molecule antagonists of the androgen receptor (AR) signaling pathway using the MDA cell line (AID 743042; also: nearly all actives have a fitted effect of over 55% in size)
Outline: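 MDA-kb2 breast carcinoma cells carrying MMTV-luciferase (AR/GR responsive) were co-treated with compounds and the agonist R1881 for 16 h at 37C. Inhibition read as ONE-Glo luminescence; CellTiter-Fluor fluorescence measured in parallel for cytotoxicity.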

[19] = qHTS assay to identify small molecule antagonists of the thyroid receptor (TR) signaling pathway (AID 743065); also: nearly all actives have a fitted effect of over 55% in size; also: potency is read from the fitted curve at half-maximal effect
Outline: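 GH3.TRE-Luc rat pituitary cells (two TREs driving luciferase) were dosed with compound, then stimulated with 1 nM T3 (final) for 23.5 h at 37 C. ONE-Glo luminescence was the read-out, with CellTiter-Fluor fluorescence as the cytotoxicity counter-screen.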

| SMILES | outcome [1] | Potency [2] | Potency [3] | Potency [4] | outcome [5] | outcome [6] | Potency [7] | outcome [8] | Potency [9] | Potency [10] | Potency [11] | Potency [12] | Potency [13] | outcome [14] | Potency (Aromatase (Homo sapiens)) | Potency [15] | outcome [16] | outcome [17] | outcome [18] | Potency [19] |
| --- | --- | --- | --- | --- | --- | --- | --- | --- | --- | --- | --- | --- | --- | --- | --- | --- | --- | --- | --- | --- |
| Cn1cc(-c2ccccc2)c(=O)c(-c2cccc(C(F)(F)F)c2)c1 | inactive | inactive | inactive | 61.1 µM (active) | inactive | inactive | inactive | inactive | inactive | inactive | inactive | inactive | inactive | inactive | inactive |  |  |  |  |  |
| Cc1[nH]c(=O)n(C(C)(C)C)c(=O)c1Cl | inactive | inactive | inactive |  | inactive | inactive | inactive | inactive | inactive | inactive | inactive | inactive | inactive | inactive | inactive | inactive | inactive | inactive | inactive | inactive |
| c1ccc(OP(Oc2ccccc2)Oc2ccccc2)cc1 | inactive | inactive | inactive |  | inactive | inactive | inactive | inactive | inactive | inactive | inactive | inactive | inactive | inactive | inactive |  |  |  |  | inactive |
| O=NN1CCCC1 | inactive | inactive | inactive |  | inactive | inactive | inactive | inactive | inactive | inactive | inactive | inactive | inactive | inactive | inactive |  |  |  |  | inactive |
| C1CN2CCN1CC2 | inactive | inactive | inactive |  | inactive | inactive | inactive | inactive | inactive | inactive and 4.36 µM (active) | inactive | inactive | inactive | inactive | inactive |  |  |  |  | inactive |
| C=CC(N)=O | inactive |  |  |  | inactive | inactive | inactive |  | inactive | inactive | inactive | inactive | inactive | inactive | inactive |  |  |  |  |  |
| c1ccc2c(c1)Oc1ccccc1O2 | inactive | inactive | inactive |  | inactive | inactive | inactive | inactive |  | inactive |  |  |  | inactive | inactive |  |  |  |  | inactive |
| COC(=O)NS(=O)(=O)c1ccc(N)cc1 | inactive | inactive | inactive |  | inactive | inactive | inactive | inactive | inactive | inactive | inactive | inactive | inactive | inactive | inactive |  |  |  |  | inactive |
| Nc1ccc(Oc2ccc(N)cc2)cc1 | inactive |  | inactive |  | inactive | inactive | inactive |  |  | inactive |  |  |  | inactive | 54.5 µM (active) |  |  |  |  |  |
| C#CC(C)(C)NC(=O)c1cc(Cl)cc(Cl)c1 | inactive |  | 68.6 µM (active) | inactive | inactive | inactive | inactive | inactive |  | inactive |  |  |  | inactive | inactive |  |  |  |  | inactive |
| CC(C)C1(C)N=C(c2nc3ccccc3cc2C(=O)O)NC1=O (centres undefined) | inactive | inactive | inactive |  | inactive | inactive | inactive | inactive | inactive | inactive | inactive | inactive | inactive | inactive | inactive |  |  |  |  | inactive |
| Cc1ccc(N)cc1N | inactive |  |  |  | inactive | inactive | inactive | inactive | inactive | inactive | inactive | inactive | inactive | inactive | inactive |  |  |  |  | inactive |
| Cc1cccc([N+](=O)[O-])c1 | inactive | inactive | inactive |  | inactive | inactive | inactive |  | inactive | inactive |  | inactive | inactive | inactive |  |  |  |  |  |  |
| CN=C=S | inactive | inactive | inactive |  | inactive | inactive |  | inactive | inactive | inactive | inactive | inactive | inactive | inactive | inactive |  |  |  |  | inactive |
| O=Cc1cccc(Oc2ccccc2)c1 | inactive | inactive | inactive |  | inactive | inactive | inactive | inactive | inactive | inactive | inactive |  | inactive | inactive | inactive |  |  |  |  | inactive |
| OCCN(CCO)CCO | inactive | inactive | inactive |  | inactive | inactive | inactive | inactive |  | inactive |  |  |  | inactive |  |  |  |  |  | inactive |
| CCC[N+](=O)[O-] | inactive | inactive | inactive |  | inactive | inactive | inactive | inactive |  | inactive |  |  |  | inactive | inactive |  |  |  |  | inactive |
| CN1C(=O)CN=C(c2ccccc2)c2cc(Cl)ccc21 | inactive | inactive | inactive |  | inactive | inactive | inactive | inactive |  | inactive |  |  |  | inactive |  |  |  |  |  |  |
| CCCC1COC(Cn2cncn2)(c2ccc(Cl)cc2Cl)O1 (centres undefined) | inactive | 55.5 µM (active) and 12.2 µM (active) | 27.8 µM (active) and 19.3 µM (active) |  |  | inactive | inactive | inactive | inactive | inactive | inactive |  | 27.8 µM (active) and 68.6 µM (active) | inactive | 31.2 µM (active) and 24.3 µM (active) | 49.9 µM (active) and 43.6 µM (active) | inactive | inactive |  | 55.5 µM (active) and 54.5 µM (active) |
| [O-][Cl+2]([O-])O | inactive |  |  |  | inactive | inactive | inactive |  | inactive | inactive | inactive | inactive | inactive | inactive | inactive |  |  |  |  |  |
